Active and inactive are the calls of the source. How the source made its calls: active means hit-call score of the fitted dose curve at least 0.9, where 1 is the maximum; inactive means score below 0.9.
What was measured:
[1] = ATG_E_Box_CIS: Attagene CIS-FACTORIAL HepG2 Assay for human Enhancer Box (E-box) (AID 2282936); conditions: HepG2 E-box cis-reporter transcription, actives raise or lower the signal
Procedure, shortened: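 DMSO served as negative control and baseline for bidirectional fitting. Human hepatoma HepG2 cells, transiently transfected with cis-reporter constructs, were dosed 24 h; reporter mRNA read by RT-PCR and capillary electrophoresis.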

[2] = ATG_M_61_CIS: Attagene CIS-FACTORIAL HepG2 Assay for M61 Transcription Factor (Internal Marker) (AID 2282937); conditions: HepG2 Attagene CIS-FACTORIAL M61 internal marker reporter; actives raise or lower the signal
Procedure, shortened: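 Cells were transfected with reporter units under cis-regulatory promoters, treated with chemicals for 24 h, then lysed for RNA. Reporter transcripts were quantified by RT-PCR and capillary electrophoresis, and activity was fitted bidirectionally against DMSO.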

[3] = ATG_EGR_CIS: Attagene CIS-FACTORIAL HepG2 Assay for human Early Growth Response 1 (EGR1) (AID 2282938); conditions: HepG2 Attagene CIS-FACTORIAL EGR reporter mRNA; actives raise or lower the signal
Procedure, shortened: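 Endogenous TF activity in HepG2 liver cells was gauged through cis-promoter reporter constructs transiently transfected. After 24 h dosing, reporter mRNA was quantified by RT-PCR and capillary electrophoresis, and curves fitted in both directions versus DMSO.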

[4] = ATG_M_19_CIS: Attagene CIS-FACTORIAL HepG2 Assay for M19 Transcription Factor (Internal Marker) (AID 2282939); conditions: HepG2 Attagene CIS-FACTORIAL M19 internal marker reporter; actives raise or lower the signal
Procedure, shortened: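 Following a 24 h exposure, RNA from transfected HepG2 cells was reverse-transcribed, PCR-amplified with reporter-specific primers, end-labelled with 6-FAM and HpaI-digested before capillary separation. Values represent gain or loss versus DMSO.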

[5] = ATG_Ets_CIS: Attagene CIS-FACTORIAL HepG2 Assay for human Erythroblast Transformation Specific (ETS) (AID 2282941); conditions: HepG2 ETS cis-reporter transcription, actives raise or lower the signal
Procedure, shortened: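 Steps: transfect HepG2 with multiple reporter units; treat compound 24 h; isolate RNA, DNase-treat, reverse-transcribe; PCR-amplify, label with 6-FAM, digest with HpaI; separate by capillary electrophoresis. Activity fitted both directions versus DMSO.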

[6] = biological target: Hepatocyte nuclear factor 3-beta (Homo sapiens) (UniProt Q9Y261); assay: ATG_FoxA2_CIS: Attagene CIS-FACTORIAL HepG2 Assay for human Forkhead box A2 (FOXA2) (AID 2282942); conditions: HepG2 cis-reporter transcription factor activity, 24 h; actives raise or lower the signal
Sequence of Hepatocyte nuclear factor 3-beta (Homo sapiens) (Q9Y261 whole entry, looked up): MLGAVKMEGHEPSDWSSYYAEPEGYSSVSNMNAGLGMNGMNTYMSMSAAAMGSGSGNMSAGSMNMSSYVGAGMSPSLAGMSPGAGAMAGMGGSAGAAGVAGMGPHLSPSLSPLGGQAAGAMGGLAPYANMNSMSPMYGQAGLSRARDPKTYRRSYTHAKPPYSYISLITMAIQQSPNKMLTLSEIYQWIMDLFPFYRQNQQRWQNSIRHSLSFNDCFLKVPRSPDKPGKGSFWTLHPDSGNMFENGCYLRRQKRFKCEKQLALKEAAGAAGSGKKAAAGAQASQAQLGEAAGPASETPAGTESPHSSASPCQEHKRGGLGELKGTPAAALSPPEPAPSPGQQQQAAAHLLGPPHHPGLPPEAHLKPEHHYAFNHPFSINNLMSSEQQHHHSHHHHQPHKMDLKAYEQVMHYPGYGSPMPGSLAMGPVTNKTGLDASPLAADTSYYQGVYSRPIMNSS
Procedure, shortened: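 Endogenous transcription factor activity was read in HepG2 cells carrying transiently transfected cis-promoter reporter units. After 24 h dosing, reporter mRNA was quantified by RT-PCR and capillary electrophoresis, and values fitted bidirectionally versus DMSO.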

[7] = ATG_FoxO_CIS: Attagene CIS-FACTORIAL HepG2 Assay for human Forkhead box O (FoxO) (AID 2282943); conditions: HepG2 Attagene cis-reporter, FoxO element, mRNA; actives raise or lower the signal
Procedure, shortened: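 HepG2, transient MRTU transfection (cis element, endogenous TFs). Dose 24 h. TriZol RNA → oligo(dT) RT → PCR → 6-FAM primer extension → HpaI cut → CE. Gain/loss vs DMSO.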

[8] = ATG_GATA_CIS: Attagene CIS-FACTORIAL HepG2 Assay for human GATA Binding Protein (AID 2282944); conditions: HepG2 GATA cis-element reporter, Attagene multiplex mRNA; actives raise or lower the signal
Procedure, shortened: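 DMSO serves as negative control and baseline for bidirectional fitting of reporter mRNA changes. HepG2 cells bearing transiently transfected cis-promoter reporters were exposed 24 h; transcripts detected via RT-PCR and capillary electrophoresis.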

[9] = ATG_GLI_CIS: Attagene CIS-FACTORIAL HepG2 Assay for human Zinc Finger Protein GLI1 (AID 2282945); conditions: HepG2, Attagene cis-factorial reporter mRNA, GLI element; actives raise or lower the signal
Procedure, shortened: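 Bidirectional curve fits relative to DMSO, using reporter mRNA levels from RT-PCR plus capillary electrophoresis. Cells were HepG2 transiently carrying cis-regulated reporter constructs, harvested 24 h after dosing.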

[10] = ATG_ISRE_CIS: Attagene CIS-FACTORIAL HepG2 Assay for human Interferon Regulatory Factor 1 (IRF1) binding to an Interferon-Stimulated Response Element (ISRE) (AID 2282948); conditions: HepG2 ISRE cis-reporter (Attagene), mRNA transcription readout; actives raise or lower the signal
Procedure, shortened: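 Transfected HepG2 (multiple reporter transcription units, cis elements) dosed 24 h. RNA → oligo(dT) RT → PCR → 6-FAM primer extension → HpaI → CE. DMSO = negative control/baseline.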

[11] = ATG_M_32_CIS: Attagene CIS-FACTORIAL HepG2 Assay for M32 Transcription Factor (Internal Marker) (AID 2282949); conditions: HepG2 Attagene cis-factorial M32 reporter, mRNA; actives raise or lower the signal;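 further: background control marker of the multiplexed CIS panel rather than a real target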
Procedure, shortened: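 Internal background marker read-out: RT-PCR/capillary electrophoresis fluorescence of reporter transcripts from transiently transfected HepG2 cells after 24 h chemical exposure. Activity fitted bidirectionally relative to DMSO negative control.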

[12] = ATG_M_06_CIS: Attagene CIS-FACTORIAL HepG2 Assay for M06 Transcription Factor (Internal Marker) (AID 2282950); conditions: HepG2 Attagene CIS-FACTORIAL M06 internal marker reporter; actives raise or lower the signal
Procedure, shortened: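 Fluorescence-labelled RT-PCR products from cis-promoter reporter units, cut with HpaI and resolved by capillary electrophoresis, give the signal. Cells are human HepG2, dosed for 24 h. Serves as background control, fitted relative to DMSO.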

[13] = biological target: Hypoxia-inducible factor 1-alpha (Homo sapiens) (UniProt Q16665); assay: ATG_HIF1a_CIS: Attagene CIS-FACTORIAL HepG2 Assay for human Hypoxia Inducible Factor 1 (HIF1A) (AID 2282951); conditions: HepG2 Attagene cis-factorial HIF1a reporter transcription; actives raise or lower the signal
Sequence of Hypoxia-inducible factor 1-alpha (Homo sapiens) (Q16665 whole entry, looked up): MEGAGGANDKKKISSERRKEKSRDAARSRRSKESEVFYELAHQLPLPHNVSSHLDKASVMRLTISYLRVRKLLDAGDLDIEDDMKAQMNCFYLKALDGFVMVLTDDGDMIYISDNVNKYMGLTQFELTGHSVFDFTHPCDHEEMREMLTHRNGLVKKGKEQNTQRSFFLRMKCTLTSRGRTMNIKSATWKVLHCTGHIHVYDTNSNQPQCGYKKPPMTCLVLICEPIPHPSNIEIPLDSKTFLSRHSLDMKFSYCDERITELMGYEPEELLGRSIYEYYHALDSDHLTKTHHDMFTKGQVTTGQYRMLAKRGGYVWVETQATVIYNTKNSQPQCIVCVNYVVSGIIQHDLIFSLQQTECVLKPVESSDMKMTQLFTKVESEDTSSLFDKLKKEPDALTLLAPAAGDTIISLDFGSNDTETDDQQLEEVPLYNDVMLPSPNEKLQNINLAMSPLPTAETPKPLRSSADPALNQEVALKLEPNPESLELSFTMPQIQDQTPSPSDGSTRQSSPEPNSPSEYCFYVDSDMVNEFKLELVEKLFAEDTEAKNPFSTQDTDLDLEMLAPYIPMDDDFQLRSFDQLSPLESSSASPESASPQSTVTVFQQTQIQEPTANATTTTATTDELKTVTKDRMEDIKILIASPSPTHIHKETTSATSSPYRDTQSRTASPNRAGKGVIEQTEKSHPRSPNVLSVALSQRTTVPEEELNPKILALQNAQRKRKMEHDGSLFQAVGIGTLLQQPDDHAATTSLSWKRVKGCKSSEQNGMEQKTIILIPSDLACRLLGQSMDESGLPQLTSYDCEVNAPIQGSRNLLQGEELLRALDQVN
Procedure, shortened: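 Measures endogenous transcription-factor activity through cis-regulated reporter mRNA in HepG2. Cells dosed 24 h; transcripts quantified by RT-PCR with 6-FAM-labelled products separated by capillary electrophoresis; DMSO serves as negative control.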

[14] = biological target: Hepatocyte nuclear factor 6 (Homo sapiens) (UniProt Q9UBC0); assay: ATG_HNF6_CIS: Attagene CIS-FACTORIAL HepG2 Assay for human Hepatocyte Nuclear Factor 6 (HNF6) (AID 2282952); conditions: HepG2 Attagene cis-factorial HNF6 reporter transcription; actives raise or lower the signal
Sequence of Hepatocyte nuclear factor 6 (Homo sapiens) (Q9UBC0 whole entry, looked up): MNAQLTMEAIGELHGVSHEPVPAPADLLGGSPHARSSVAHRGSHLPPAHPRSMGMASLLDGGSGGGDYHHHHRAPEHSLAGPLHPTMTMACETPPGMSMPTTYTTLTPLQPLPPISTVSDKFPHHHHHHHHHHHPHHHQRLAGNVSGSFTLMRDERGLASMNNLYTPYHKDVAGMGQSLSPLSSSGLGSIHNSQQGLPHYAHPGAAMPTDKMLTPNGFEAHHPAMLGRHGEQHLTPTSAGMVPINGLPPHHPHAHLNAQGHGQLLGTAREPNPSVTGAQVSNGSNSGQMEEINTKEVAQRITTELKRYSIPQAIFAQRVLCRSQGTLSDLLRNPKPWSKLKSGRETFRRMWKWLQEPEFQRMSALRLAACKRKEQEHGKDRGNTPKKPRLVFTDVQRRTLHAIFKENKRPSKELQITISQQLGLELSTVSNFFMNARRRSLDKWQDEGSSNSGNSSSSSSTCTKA
Procedure, shortened: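 Cells are HepG2 carrying transiently transfected cis-promoter reporter units. Treatment lasts 24 h, after which reporter transcripts are reverse-transcribed, amplified, FAM-labelled and sized by capillary electrophoresis. DMSO serves as baseline.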

[15] = ATG_MRE_CIS: Attagene CIS-FACTORIAL HepG2 Assay for human Metal Responsive Element (MRE) (AID 2282954); conditions: HepG2 MRE cis-reporter transcription, Attagene multiplex; actives raise or lower the signal
Procedure, shortened: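 After a 24 h chemical exposure, transiently transfected HepG2 cells yield RNA whose reporter sequences are amplified, FAM-labelled and sized by capillary electrophoresis. Curves are fitted bidirectionally relative to DMSO.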

[16] = ATG_GRE_CIS: Attagene CIS-FACTORIAL HepG2 Assay for human Glucocorticoid Response Elements (GRE) (AID 2282947); conditions: HepG2 GRE cis-reporter, Attagene multiplex mRNA; actives raise or lower the signal
Procedure, shortened: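 Assay uses human hepatoma HepG2 cells transfected with cis-promoter reporter units, exposed 24 h. mRNA from reporters detected by RT-PCR plus capillary electrophoresis; DMSO serves as negative control and baseline.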

[17] = ATG_PBREM_CIS: Attagene CIS-FACTORIAL HepG2 Assay for human Phenobarbital-responsive Enhancer Module (PBREM) (AID 2282955); conditions: HepG2 PBREM cis-reporter, Attagene multiplexed transcription; actives raise or lower the signal
Procedure, shortened: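 Fluorescence of labelled reporter cDNA fragments, resolved by capillary electrophoresis, gives mRNA induction in transfected HepG2 cells treated for 24 h; DMSO serves as negative control and baseline.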

[18] = biological target: Paired box protein Pax-6 (Homo sapiens) (UniProt P26367); assay: ATG_Pax6_CIS: Attagene CIS-FACTORIAL HepG2 Assay for human Paired Box 6 (PAX6) (AID 2282956); conditions: HepG2 CIS-FACTORIAL PAX6 reporter transcription, RNA readout; actives raise or lower the signal
Sequence of Paired box protein Pax-6 (Homo sapiens) (P26367 whole entry, looked up): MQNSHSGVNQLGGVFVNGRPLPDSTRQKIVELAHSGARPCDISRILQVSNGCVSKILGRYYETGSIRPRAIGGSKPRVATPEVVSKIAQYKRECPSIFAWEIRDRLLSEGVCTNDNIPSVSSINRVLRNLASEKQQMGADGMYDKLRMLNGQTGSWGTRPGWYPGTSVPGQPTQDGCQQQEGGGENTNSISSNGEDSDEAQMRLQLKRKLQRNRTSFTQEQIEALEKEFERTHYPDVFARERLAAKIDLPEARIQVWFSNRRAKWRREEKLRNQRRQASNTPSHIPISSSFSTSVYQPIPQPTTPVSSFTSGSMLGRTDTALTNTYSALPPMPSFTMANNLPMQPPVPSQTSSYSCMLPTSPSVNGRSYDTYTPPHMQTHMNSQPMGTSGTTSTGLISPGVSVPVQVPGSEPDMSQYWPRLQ
Procedure, shortened: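 Transient MRTU transfection of HepG2 → compound exposure 24 h → TriZol RNA, oligo(dT) RT → PCR, 6-FAM primer extension, HpaI cut → capillary electrophoresis; activity fitted both directions against DMSO.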

[19] = biological target: Bile acid receptor (Homo sapiens) (UniProt Q96RI1); assay: ATG_IR1_CIS: Attagene CIS-FACTORIAL HepG2 Assay for human Nuclear Receptor Subfamily 1 Group H Member 4 (NR1H4), IR1 submotif (AID 2282946); conditions: IR1 reporter transcription, actives raise or lower the signal
Sequence of Bile acid receptor (Homo sapiens) (Q96RI1 whole entry, looked up, the tested form may be a part): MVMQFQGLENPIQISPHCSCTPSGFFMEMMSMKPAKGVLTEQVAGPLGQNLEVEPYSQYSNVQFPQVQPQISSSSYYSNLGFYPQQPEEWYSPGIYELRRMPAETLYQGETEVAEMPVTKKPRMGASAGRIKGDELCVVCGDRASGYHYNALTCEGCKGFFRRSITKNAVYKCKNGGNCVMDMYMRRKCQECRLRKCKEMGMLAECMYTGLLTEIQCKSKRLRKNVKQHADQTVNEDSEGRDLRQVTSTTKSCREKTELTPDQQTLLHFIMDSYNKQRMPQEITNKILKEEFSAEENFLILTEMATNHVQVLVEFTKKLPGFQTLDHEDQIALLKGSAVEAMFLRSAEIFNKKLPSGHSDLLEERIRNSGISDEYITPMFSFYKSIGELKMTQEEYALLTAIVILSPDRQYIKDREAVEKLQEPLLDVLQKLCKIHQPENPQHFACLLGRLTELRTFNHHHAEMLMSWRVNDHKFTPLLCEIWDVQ
Procedure, shortened: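 Cells (human HepG2) carry transiently transfected cis-promoter reporter transcription units. Compounds are incubated 24 h, total RNA is reverse-transcribed and amplified, and labelled fragments are resolved by capillary electrophoresis. Curves use DMSO as baseline.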

[20] = biological target: Heat shock factor protein 1 (Homo sapiens) (UniProt Q00613); assay: ATG_HSE_CIS: Attagene CIS-FACTORIAL HepG2 Assay for human Heat Shock Transcription Factor 1 (HSE) (AID 2282953); conditions: HepG2 HSE cis-reporter, Attagene RNA transcription; actives raise or lower the signal
Sequence of Heat shock factor protein 1 (Homo sapiens) (Q00613 whole entry, looked up): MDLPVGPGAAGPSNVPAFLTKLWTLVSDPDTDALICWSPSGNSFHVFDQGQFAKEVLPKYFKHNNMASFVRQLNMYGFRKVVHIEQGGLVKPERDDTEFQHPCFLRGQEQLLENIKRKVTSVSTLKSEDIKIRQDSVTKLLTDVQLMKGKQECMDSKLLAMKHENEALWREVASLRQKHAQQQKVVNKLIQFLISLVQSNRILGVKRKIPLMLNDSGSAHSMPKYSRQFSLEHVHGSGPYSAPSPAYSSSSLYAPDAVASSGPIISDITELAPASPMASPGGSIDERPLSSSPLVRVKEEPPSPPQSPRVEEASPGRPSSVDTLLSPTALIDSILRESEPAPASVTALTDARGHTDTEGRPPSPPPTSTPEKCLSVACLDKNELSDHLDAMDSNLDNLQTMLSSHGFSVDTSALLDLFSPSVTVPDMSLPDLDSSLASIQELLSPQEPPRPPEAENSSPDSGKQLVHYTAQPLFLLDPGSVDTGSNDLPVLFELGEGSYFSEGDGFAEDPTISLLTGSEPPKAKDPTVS
Procedure, shortened: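 After a 24 h incubation with test chemical, transfected HepG2 cells were harvested for RNA; reporter transcripts were measured by RT-PCR and capillary electrophoresis. Values reflect gain or loss of signal relative to DMSO.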

Measured: AC50

CCCCCCCCCCCCCN1CC(C)OC(C)C1 (centres undefined)
not listed: [16] | [17] | [18] | [19] | [20]
inactive: all other assays above

CCCCOC(=O)c1ccccc1C(=O)OCc1ccccc1
not listed: [19] | [20]
inactive: all other assays above

Nc1ccc(Oc2ccc(N)cc2)cc1
not listed: [16] | [17] | [19] | [20]
inactive: all other assays above

Clc1ccccc1Cl
not listed: [8] | [18] | [20]
inactive: all other assays above

C[N+](C)(C)CC1CO1 (centres undefined)
not listed: [16] | [17] | [19] | [20]
inactive: all other assays above

[Cl-].[Cl-].[Hg+2]
active: [13] 33.4 µM
not listed: [16] | [17] | [18] | [19] | [20]
inactive: all other assays above

Cc1ccc(N)cc1
not listed: [16] | [18] | [19]
inactive: all other assays above

C1=Cc2cccc3cccc1c23
not listed: [16] | [17] | [19]
inactive: all other assays above

O=Cc1ccco1
not listed: [16] | [17] | [19]
inactive: all other assays above

COP(=S)(OC)SCN1C(=O)c2ccccc2C1=O
not listed: [8] | [16] | [17] | [18] | [20]
inactive: all other assays above

CS(=O)(=O)NC(=O)c1cc(Oc2ccc(C(F)(F)F)cc2Cl)ccc1[N+](=O)[O-]
not listed: [8] | [16] | [17]
inactive: all other assays above

CN(C)C(=O)Nc1ccc(Cl)cc1
not listed: [8] | [16]
inactive: all other assays above

Clc1ccc(C(c2ccc(Cl)cc2)C(Cl)Cl)cc1
active: [3] 45.1 µM | [5] 53.8 µM | [9] 45.9 µM | [19] 21.2 µM | [10] 49.4 µM | [20] 51.7 µM | [15] 50.6 µM
not listed: [8] | [16] | [17] | [18]
inactive: all other assays above

O=C(N[C@H](c1ccccc1)[C@@H]1CN2CCC1CC2)c1c(Cl)ccc(C(F)(F)F)c1Cl
active: [13] 0.207 µM
not listed: [8]
inactive: all other assays above

O=C1CCCO1
not listed: [8]
inactive: all other assays above

COC(=O)c1ccccc1N
not listed: [17] | [19] | [20]
inactive: all other assays above

Source: PubChem BioAssay (EPA / NIEHS)
